Compound activity from PubChem BioAssay.
HCV inh: HCV inhibition. Potency, µM (titrated, usually from 41.8 µM), for the others: at the top dose activity change, negative = inhibition, hits mostly inhibitors. Huh7.5.1 HCVcc-Cre infection, luciferase reporter, 44 h. 340,000 tested, 3.4% active; note: potency is the fitted concentration of half-maximal effect; % is set by controls: 0 for no effect and ±100 for the full control effect
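Cells (1,000/well) were plated 4 h before compound, then infected with HCVcc-Cre virus (~0.5 moi). After 44 h further culture, infection was read as luciferase luminescence following a 15 min substrate incubation at room temperature.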
Pf growth 96h: P. falciparum growth inhibition at 96 hour, primary screen for plastid delayed-death inhibitors | Potency, µM (series often up to 28.7 µM), for the others: at the highest dose activity change, negative = inhibition, most hits filed as inhibitors | P. falciparum luciferase reporter growth, 96 h | AID 504834 | 320,000 tested, 6.9% active; note: potency is the fitted concentration of half-maximal effect; % is set by controls: 0 for no effect and ±100 for the full control effect
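Two-generation exposure (96 h) targets delayed-death phenotype. Reporter parasites carrying integrated firefly luciferase, in red cells at 2% hematocrit and 0.05% parasitemia final, kept at 37 C, 5% CO2; luminescence loss indicates inhibition.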
Sm TGR block: S. mansoni TGR enzyme inhibition. purified TGR, DTNB reduction, TNB absorbance 405 nm. Potency, µM (top dose mostly 114 µM), for the others: top-dose activity change, negative = inhibition, most hits filed as inhibitors. 360,000 tested, 3% active. AID 485364; note: potency is the fitted concentration of half-maximal effect; % is set by controls: 0 for no effect and ±100 for the full control effect; nearly all actives have a fitted effect of over 60% in size
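First, TGR (20 nM dispensed) and NADPH were mixed with compound. Second, a 15 min room-temperature incubation followed. Third, further NADPH and then DTNB were added to start the reaction. Finally, TNB absorbance was monitored kinetically.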
HCMV inh: blocks human cytomegalovirus replication. HFF cells, HCMV-luciferase reporter, 72 h; stronger effect = lower value. activity change, negative = inhibition, % at 57.5 µM. 410,000 tested, 4.5% active. AID 1259415; in the data active = activity change below about -60%; inconclusive = no clear call, values can overlap the other calls; inactive = above about -39%; note: % is set by controls: 0 for no effect and ±100 for the full control effect
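HFF cells seeded 16 h at 37C, treated with compounds, infected with luciferase-reporter HCMV at MOI 1 PFU/cell; luciferase read at 72 h post infection, normalized to buffer-only and Salinomycin controls.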
Pf growth 48h: inhibits P. falciparum growth in the first generation, 48 h; P. falciparum luciferase growth in erythrocytes, 48 h; Potency, µM (top dose mostly 28.7 µM), inactives show at the highest dose activity change, negative = inhibition, actives largely listed as inhibitors; 310,000 tested, 5.9% active; AID 504832; note: potency is the fitted concentration of half-maximal effect; % is set by controls: 0 for no effect and ±100 for the full control effect
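First compound was added to culture medium, then infected red cells at 0.1% parasitemia and 2% hematocrit (final). After incubation at 37 C under 5% CO2, luciferase detection reagent was dispensed and light output recorded.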
SARS PLP yeast: blocks SARS-CoV papain-like protease in a yeast assay | 330,000 tested, 0.19% active | Potency, µM (titrated, usually from 32.9 µM), inactives show top-dose activity, positive = growth rescue, most hits filed as activators | S. cerevisiae expressing SARS-CoV PLpro, growth rescue; calls by dose curve; note: potency is the fitted concentration of half-maximal effect; 0% is about no effect; nearly all actives have a fitted effect of over 55% in size
* hit, by the source's call; ? = inconclusive; . = no result shown; ! = not confirmed by another sample; [ ] = dose if it differs, or a comment. The list is not random: actives were taken first. Their share in the collection is about 15%. Unless noted, calls come from the whole dose curve; as a rule, active = well fitted curve in the direction sought with a large enough effect; inconclusive = small, poorly fitted or top-dose-only effect, or another doubt; inactive = no such curve, though single readings can be large; an effect the other way counts as inactive or inconclusive.

SMILES	HCV inh	Pf growth 96h	Sm TGR block	HCMV inh	Pf growth 48h	SARS PLP yeast
CC(C)NC(=S)N/N=C/C1=CCC2CC1C2(C)C (stereo not given)	?	?	-8.8%	150.1	13.1µM*	-32.1%
Cc1cccc(NC(=O)CCn2cnnn2)c1	16.7%	-21.6%	89.1µM*!	22.8	6.6%	-4.7%
COc1ccc(C(CCNCc2ccc(OC)c(OC)c2)c2ccc(F)cc2)cc1 (stereo not given)	6.8%	?	-1.8%	27.3	9.28µM*	-0.4%
CCCCc1ccc(NS(=O)(=O)N(C)C)cc1	15.9%	10.4µM*	1.1%	48.5	23.8%	-20.6%
CCN1CCN(CC(=O)n2c3c(c4ccccc42)CC(C)CC3)CC1 (stereo not given)	3.16µM*	.	-25.4%	-30.2	?	-6.8%
Cc1cccc(C(C)C)c1-n1nnnc1-c1ccccc1	19.1%	-7.4%[5.75 µM]	3.3%	15.5	10.4µM*	-12.3%
O=C(O)c1cc(-c2cccs2)nn1-c1cccc(Cl)c1	8.1%	42.0%	-9.7%	-2.9	12.9%	1.5%
O=C(NCCc1ccccc1F)C1CC(=O)N(c2ccc3c(c2)OCCO3)C1 (stereo not given)	.	.	.	-24.7	.	.
CCCOc1ccc(CNC(=O)C2CCCN(c3nc4c(C)cc(C)cc4s3)C2)cc1 (stereo not given)	.	.	5.0%	-23.9	.	.
COc1ccccc1-c1cc(C(=O)NC2CCN(C)CC2)c2ccc(Cl)c(C)c2n1	-4.7%	?	3.4%	10.3	9.28µM*	-10.1%
C[C@H](CO)N1C[C@H](C)[C@@H](CN(C)Cc2ccc(C(=O)O)cc2)OCc2cnnn2CCCC1=O	.	.	.	1.3	.	.
CCC(C)NC(=O)C1CCN(S(=O)(=O)c2ccc(Br)s2)CC1 (stereo not given)	-8.5%	10.4µM*	0.0%	-7.1	?	-4.9%
CCOC(=O)c1[nH]c(C=O)c(C(=O)OCC)c1C	?	?	3.2%	-95.6*	?	12.9%
OCC1(Cc2ccc(Cl)cc2)CCN(Cc2ccccc2F)CC1	-3.8%	?	1.6%	10.7	13.1µM*	0.3%
Cc1cccc(C2C=C(c3ccc(C)c(C)c3)Nc3nnnn32)c1 (stereo not given)	.	.	39.8µM*	24.7	.	.
COC(=O)C(CC(=O)c1ccc(Br)cc1)n1ccnc1 (stereo not given)	1.26µM*	-30.0%	0.282µM*	.	?	-37.4%
Cc1ccc(C(=O)N/C(=C/c2ccco2)C(=O)Nc2cccc(C)c2)cc1	?	.	?	33.4	-25.6%	-13.8%
C=CCn1c(C)c(C(=O)OCC)c2cc(O)c3ccccc3c21	-19.1%	?	-9.0%	28.4	-19.5%	0.6%
COc1ccc(S(=O)(=O)NCCc2sc(-c3cccc(F)c3)nc2C)cc1	.	.	12.2%	-29.4	.	.
Nc1ccc(NC(=O)c2ccc(C(=O)Nc3ccc(N)cc3)cc2)cc1	5.6%	37.4%	2.3%	0.4	6.4%	0.4%
Cc1cccc(NC(=O)c2cc(NC(=O)c3ccco3)ccc2N2CCCCC2)c1	17.3%	?	0.4%	?	4.65µM*	-2.7%
Cc1ccc(S(=O)(=O)N2CCCCC2)cc1NC(=O)C1CC1	-8.1%	.	.	-18.1	.	3.6%
CN1/C(=C/c2cccc[n+]2CCO)Sc2ccccc21	-15.3%	?	4.0%	?	?	0.3%
Cc1cc2oc(=O)cc(CN3CCCCC3)c2cc1C(C)C	?	5.6%	-21.7%	-36.4	7.38µM*	-1.4%
C[C@H]1CN[C@H](CCO)/C1=C\c1ccccc1	3.2%	.	.	2.0	.	.
SMILES	HCV inh	Pf growth 96h	Sm TGR block	HCMV inh	Pf growth 48h	SARS PLP yeast
COc1ccc2c(CC(=O)OCC(=O)NC(=O)c3cccn3C)coc2c1	-12.6%	19.4%	1.0%	4.1	4.2%	-12.3%
COc1ccc(-c2csc(N(Cc3ccco3)C(=O)c3cccs3)n2)cc1	?	6.57µM*	12.6µM*	1.3	?	-0.9%
CC(C)OC(=O)Nc1ccc2c(c1)N(C(=O)CCN1CCN(CCO)CC1)c1ccccc1CC2	-14.7%	44.2%	55.5%	12.3	?	0.0%
COc1ccccc1N1CCN(C(=O)C(=O)c2cccc([N+](=O)[O-])c2)CC1	.	.	.	-5.0	.	.
Cc1oc2c(CN3CCCC3)c(O)ccc2c(=O)c1-c1ccccc1	1.1%	11.7µM*	-7.5%	-2.4	?	1.0%
CCCOc1cccc(C(=O)N(Cc2ccc(C)o2)C2CCS(=O)(=O)C2)c1 (stereo not given)	.	.	2.2%	?	.	.
O=C(NCc1ccccc1)C(c1ccc(Cl)cc1)N(C(=O)c1csnn1)C1CC1 (stereo not given)	10.1%	?	1.5%	-63.0*	-6.1%	2.8%
CC(=O)Nc1ccc(S(=O)(=O)N[C@@H](C)C(=O)OCc2cc([N+](=O)[O-])cc3c2OCOC3)cc1	-1.8%	21.5%	3.7%	-14.2	50.8%	1.7%
COC(=O)C1=C(C)NC(C)=C(C(=O)OC(C)(C)CN(C)CCC(c2ccccc2)c2ccccc2)C1c1cccc([N+](=O)[O-])c1 (stereo not given)	.	3.01µM*	.	.	1.51µM*	.
COc1ccccc1NC(=O)N1CCN(CCc2ccccc2)CC1	16.3%	-3.6%	-17.2%	4.6	4.15µM*	0.0%
CCNC(=O)COC(=O)c1cc(-c2ccco2)nc2ccccc12	11.4%	20.0%	15.8µM*	-12.1	-1.0%	-1.2%
CN1C(=S)N(c2cccnc2)C(=O)/C1=C\c1ccc(N(C)C)cc1	-18.6%	?	-17.7%	-63.7*	-1.7%	-2.8%
COc1ccccc1N(O)C1CC(=O)N(c2ccc(F)cc2)C1=O (stereo not given)	0.1%	43.5%	3.55µM*	23.1	8.6%	-36.2%
O=C(Nc1nccs1)c1cncc(Br)c1	?	240.7%	-16.9%	73.0	207.8%	0.9%
CC(C)(C)c1ccc(C(=O)NCCC(=O)Nc2cc(Cl)ccc2N2CCOCC2)cc1	11.2µM*	?	-2.8%	0.0	13.1µM*	-5.3%
O=C1CSC(c2cn(-c3ccccc3)nc2-c2cc3ccccc3oc2=O)N1Cc1ccccc1 (stereo not given)	12.6µM*	-0.7%	-8.2%	-24.6	.	0.4%
CN(C)Cc1c(O)ccc2c3c(c(=O)oc12)CCCCC3	3.6%	.	-17.4%	-34.5	?	-7.1%
CCOC(=O)N/N=C/c1cc(OC)c(O)c(OC)c1	10.1%	-0.7%	4.7%	-27.2	15.3%	10.8%
